“And” between values parts separate entries of the source, which are not always exact repeats. Equal values may be shown once. Records with an inconclusive call do not appear. The source made the active and inactive calls. The call rests on the fitted dose curve; in most records, active means well fitted activation curve with a large enough effect in the repeat runs; inconclusive means weak or mixed curves; inactive means no such curve, though single readings can be large or run the other way.
On the % scale 0 is the no-effect control and ±100 the full control effect.

Nuclear receptor subfamily 1 group I member 2 (Rattus norvegicus), sequence (Q9R1A7 whole entry, looked up): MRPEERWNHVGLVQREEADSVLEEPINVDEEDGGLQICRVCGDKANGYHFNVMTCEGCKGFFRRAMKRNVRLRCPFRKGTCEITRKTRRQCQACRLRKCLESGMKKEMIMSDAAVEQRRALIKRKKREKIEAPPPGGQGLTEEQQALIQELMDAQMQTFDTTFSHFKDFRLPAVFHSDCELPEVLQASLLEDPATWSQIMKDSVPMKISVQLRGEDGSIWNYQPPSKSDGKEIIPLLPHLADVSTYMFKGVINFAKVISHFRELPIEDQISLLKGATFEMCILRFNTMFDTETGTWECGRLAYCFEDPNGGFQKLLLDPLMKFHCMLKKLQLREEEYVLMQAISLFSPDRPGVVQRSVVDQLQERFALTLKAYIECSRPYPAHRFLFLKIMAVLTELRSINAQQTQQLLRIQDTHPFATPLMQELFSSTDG

This test concerns the target Nuclear receptor subfamily 1 group I member 2 (Rattus norvegicus) (UniProt Q9R1A7). Kind of test: Rat pregnane X receptor (rPXR) activation by small molecules, qHTS assay (AID 1346983). Further: nearly all actives have a fitted effect of over 20% in size. Particulars: rPXR luciferase reporter cells, One-Glo luminescence, 24 h; stronger effect = higher value. An excerpt: National Center for Advancing Translational Sciences [NCATS] NIH Chemical Genomics Center [NCGC] U.S. Environmental Protection Agency [EPA] National Institutes of Environmental Health Sciences [NIEHS] National Toxicology Program [NTP] Assay overview: The Pregnane X receptor (PXR), a ligand activated nuclear receptor plays a critical role in the regulation of genes involved in drug metabolism and transporters. PXR binds xenobiotics and when compounds interact with PXR produces enhanced expression of CYP3A genes. In humans PXR activation and CYP3A4 induction can be problematic due to their interactions with co-medicated drugs and decrease their efficacy or increase their own metabolism. However, there are known species-specific differences with regard to PXR activation that should be taken into account when animal PXR data are extrapolated to humans. A cell based rat PXR (rPXR) assay (developed by Puracyp, Inc., CA) was used to assess the activation of rPXR.
Assay Protocol Summary: rPXR cells were dispensed at 2,000 per well in 5uL of assay medium into white, solid-bottom 1536-well plates using a Multidrop Combi dispenser (Thermo Scientific). The assay plates were incubated at 37 C for 5hr before transferring 23 nL of test compounds dissolved in DMSO and positive control via Pintool station (Wako). The assay plates were incubated at 37 C for 24 hr. Then 5ul One-Glo assay reagent (Promega) was added to each plate by a Flying Reagent Dispenser (FRD, Aurora Discovery) and following 30 min incubation at room temperature, luciferase activity was quantified on a ViewLux plate reader (Perkin Elmer).
As for `CN(C)[C@@H]1C(=O)C(C(N)=O)=C(O)[C@@]2(O)C(=O)C3=C(O)c4c(O)cccc4[C@@](C)(O)[C@H]3C[C@@H]12`, the max activation was -1.09% (inactive). Take `CC(NC(C)(C)C)C(=O)c1cccc(Cl)c1` (stereo not given): the max activation is -1.59% (inactive). For `O=c1n(Cl)c(=O)n(Cl)c(=O)n1Cl`, the max activation was 0.0046% (inactive). In the case of `CC(C)=C[C@@H]1[C@@H](C(=O)OCc2coc(Cc3ccccc3)c2)C1(C)C`, the max activation was 12.4% (inactive). Regarding `OC(O)C(Cl)(Cl)Cl`, the max activation was -1.41% (inactive).

As for `O=[N+]([O-])c1ccccc1`, the max activation is 7.19% (inactive). For the molecule `CC1OC(C)OC(C)O1` (stereo not given), the max activation was -1.58% (inactive) and 0.0541% (inactive). As for `CCOC(=O)c1ccccc1C(=O)OCC`, the max activation was -0.77% (inactive). In the case of `O=[N+]([O-])c1ccc([As](=O)(O)O)cc1`, the max activation is -0.802% (inactive). Turning to `Clc1ccccc1Cl`, the max activation is -2.27% (inactive). For the molecule `Nc1ccccc1C(=O)O`, the max activation is -2.88% (inactive). Regarding `C#CCN(C)[C@H](C)Cc1ccccc1`, the max activation was -1.33% (inactive). Next, `C[C@]12CC[C@H]3[C@@H](CC[C@@]45O[C@@H]4C(O)=C(C#N)C[C@]35C)[C@@H]1CC[C@@H]2O`: -0.29% (inactive); `Clc1ccc(Cl)cc1`: -1.7% (inactive); `O=C(NC(=O)c1c(F)cccc1F)Nc1cc(Cl)c(OC(F)(F)C(F)C(F)(F)F)cc1Cl` (stereo not given): -1.37% (inactive).

The values above are taken from PubChem BioAssay (Tox21).
